Reference: PubChem BioAssay (NCI)
About 83,000 compounds went through this panel and 20% of them were active in at least one assay; those are over-represented in the sample as a whole.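 48-hour exposure, single concentration, 96-well plates; percent growth endpoint where 0 means no net growth. Active: below 10.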

How the values were obtained:
Experiment in all cases: NCI-60 one-dose screen, 48 h (100 = growth as untreated, 0 = no growth, -100 = all killed)
SK-MEL-2 melanoma = conditions: 10 µM
EKVX NSCLC = conditions: 10 µM
SN12C renal = conditions: 10 µM
UO-31 renal = conditions: 10 µM
TK-10 renal = conditions: 10 µM unless noted
ACHN renal = conditions: 10 µM
CAKI-1 renal = conditions: 10 µM
A498 renal = conditions: 10 µM
CCRF-CEM leukemia = conditions: 10 µM
MOLT-4 leukemia = conditions: 10 µM
SR leukemia = conditions: 10 µM
RPMI-8226 leukemia = conditions: 10 µM
OVCAR-8 ovarian = conditions: 10 µM
OVCAR-5 ovarian = conditions: 10 µM
OVCAR-4 ovarian = conditions: 10 µM
SK-OV-3 ovarian = conditions: 10 µM
IGROV1 ovarian = conditions: 10 µM
OVCAR-3 ovarian = conditions: 10 µM
HS 578T breast = conditions: 10 µM
NCI/ADR-RES ovarian = conditions: 10 µM

Measured: growth

O=c1cc(-c2ccccc2)[nH]c(=S)[nH]1
inactive: SK-MEL-2 melanoma 98.8% | EKVX NSCLC 129% | SN12C renal 102% | UO-31 renal 79.2% | TK-10 renal 95.7% | ACHN renal 96.7% | CAKI-1 renal 175% | A498 renal 97.6% | CCRF-CEM leukemia 90.5% | MOLT-4 leukemia 95.3% | SR leukemia 91.9% | RPMI-8226 leukemia 89.6% | OVCAR-8 ovarian 111% | OVCAR-5 ovarian 98.4% | OVCAR-4 ovarian 110% | SK-OV-3 ovarian 113% | IGROV1 ovarian 104% | OVCAR-3 ovarian 106% | HS 578T breast 103% | NCI/ADR-RES ovarian 101%

CN(C)c1ccc(S(=O)(=O)O)cc1
inactive: SK-MEL-2 melanoma 86.2% | EKVX NSCLC 107% | SN12C renal 105% | UO-31 renal 87.9% | TK-10 renal 89.2% | ACHN renal 93.9% | CAKI-1 renal 105% | A498 renal 94.9% | CCRF-CEM leukemia 95.9% | MOLT-4 leukemia 107% | SR leukemia 92.9% | RPMI-8226 leukemia 95.6% | OVCAR-8 ovarian 101% | OVCAR-5 ovarian 93% | OVCAR-4 ovarian 106% | SK-OV-3 ovarian 89% | IGROV1 ovarian 118% | OVCAR-3 ovarian 109% | HS 578T breast 114% | NCI/ADR-RES ovarian 104%

CC(=O)OCCC(C)CCC=C(C)C (stereo not given)
inactive: SK-MEL-2 melanoma 98.1% | EKVX NSCLC 100% | SN12C renal 101% | UO-31 renal 88% | TK-10 renal 106% | ACHN renal 104% | CAKI-1 renal 103% | A498 renal 100% | CCRF-CEM leukemia 104% | MOLT-4 leukemia 114% | SR leukemia 108% | RPMI-8226 leukemia 95% | OVCAR-8 ovarian 102% | OVCAR-5 ovarian 102% | OVCAR-4 ovarian 107% | SK-OV-3 ovarian 111% | IGROV1 ovarian 112% | OVCAR-3 ovarian 121% | HS 578T breast 104% | NCI/ADR-RES ovarian 107%

c1ncc2[nH]cnc2n1
inactive: SK-MEL-2 melanoma 84.6% | EKVX NSCLC 126% | SN12C renal 97.1% | UO-31 renal 83.5% | TK-10 renal 103% | ACHN renal 95.1% | CAKI-1 renal 94.8% | A498 renal 79.1% | CCRF-CEM leukemia 88.7% | MOLT-4 leukemia 80.8% | SR leukemia 100% | RPMI-8226 leukemia 91.9% | OVCAR-8 ovarian 95.6% | OVCAR-5 ovarian 96.7% | OVCAR-4 ovarian 110% | SK-OV-3 ovarian 90.8% | IGROV1 ovarian 92% | OVCAR-3 ovarian 110% | HS 578T breast 114% | NCI/ADR-RES ovarian 104%

O=C(O)c1cccc([N+](=O)[O-])c1
inactive: SK-MEL-2 melanoma 112% | EKVX NSCLC 114% | SN12C renal 103% | UO-31 renal 89.6% | TK-10 renal 110% | ACHN renal 114% | CAKI-1 renal 100% | A498 renal 102% | CCRF-CEM leukemia 112% | MOLT-4 leukemia 101% | SR leukemia 97.4% | RPMI-8226 leukemia 120% | OVCAR-8 ovarian 103% | OVCAR-5 ovarian 120% | OVCAR-4 ovarian 105% | SK-OV-3 ovarian 113% | IGROV1 ovarian 113% | OVCAR-3 ovarian 109% | HS 578T breast 110% | NCI/ADR-RES ovarian 107%

O=C(NN=C1CCCCC1)C(=O)NN=C1CCCCC1
inactive: SK-MEL-2 melanoma 91.2% | EKVX NSCLC 109% | SN12C renal 106% | UO-31 renal 95.6% | TK-10 renal 99% | ACHN renal 109% | CAKI-1 renal 110% | A498 renal 119% | CCRF-CEM leukemia 85.6% | MOLT-4 leukemia 90.9% | SR leukemia 83.7% | RPMI-8226 leukemia 99.6% | OVCAR-8 ovarian 100% | OVCAR-5 ovarian 105% | OVCAR-4 ovarian 115% | SK-OV-3 ovarian 101% | IGROV1 ovarian 127% | OVCAR-3 ovarian 123% | HS 578T breast 115% | NCI/ADR-RES ovarian 114%

NC(C(=O)O)C(O)c1ccco1 (stereo not given)
inactive: SK-MEL-2 melanoma 115% | EKVX NSCLC 109% | SN12C renal 111% | UO-31 renal 96.6% | TK-10 renal 101% | ACHN renal 113% | CAKI-1 renal 97.4% | A498 renal 94.5% | CCRF-CEM leukemia 94% | MOLT-4 leukemia 112% | SR leukemia 112% | RPMI-8226 leukemia 101% | OVCAR-8 ovarian 103% | OVCAR-5 ovarian 108% | OVCAR-4 ovarian 114% | SK-OV-3 ovarian 107% | IGROV1 ovarian 124% | OVCAR-3 ovarian 117% | HS 578T breast 107% | NCI/ADR-RES ovarian 112%

CCOc1ccc(/C=N/N=C(N)N)cc1OCC
inactive: SK-MEL-2 melanoma 113% | EKVX NSCLC 91.8% | SN12C renal 108% | UO-31 renal 74.7% | TK-10 renal 106% | ACHN renal 97.4% | CAKI-1 renal 95.7% | A498 renal 101% | CCRF-CEM leukemia 95.4% | MOLT-4 leukemia 87.6% | SR leukemia 76.3% | RPMI-8226 leukemia 101% | OVCAR-8 ovarian 106% | OVCAR-5 ovarian 101% | SK-OV-3 ovarian 106% | IGROV1 ovarian 95.9% | OVCAR-3 ovarian 107% | NCI/ADR-RES ovarian 109%

CC(=O)Oc1ccc(Br)cc1C(=O)O
inactive: SK-MEL-2 melanoma 99.8% | EKVX NSCLC 104% | SN12C renal 102% | UO-31 renal 81.8% | TK-10 renal 102% | ACHN renal 99.3% | CAKI-1 renal 95.8% | A498 renal 131% | CCRF-CEM leukemia 88.7% | MOLT-4 leukemia 101% | SR leukemia 99.1% | RPMI-8226 leukemia 99.5% | OVCAR-8 ovarian 104% | OVCAR-4 ovarian 104% | SK-OV-3 ovarian 98.2% | IGROV1 ovarian 98.4% | OVCAR-3 ovarian 111%

CCOC(=O)C1OC1c1ccccc1 (stereo not given)
inactive: SK-MEL-2 melanoma 114% | EKVX NSCLC 98.4% | SN12C renal 105% | UO-31 renal 89.2% | TK-10 renal 103% | ACHN renal 104% | CAKI-1 renal 98.6% | A498 renal 96.8% | CCRF-CEM leukemia 109% | MOLT-4 leukemia 107% | SR leukemia 98.7% | RPMI-8226 leukemia 113% | OVCAR-8 ovarian 106% | OVCAR-5 ovarian 102% | OVCAR-4 ovarian 101% | SK-OV-3 ovarian 99% | IGROV1 ovarian 108% | OVCAR-3 ovarian 101% | HS 578T breast 115% | NCI/ADR-RES ovarian 106%

CC(=O)Nc1c(C)cc(C)cc1C
inactive: SK-MEL-2 melanoma 102% | EKVX NSCLC 101% | SN12C renal 111% | UO-31 renal 95.5% | TK-10 renal 104% | ACHN renal 107% | CAKI-1 renal 91.6% | A498 renal 109% | CCRF-CEM leukemia 107% | MOLT-4 leukemia 97.2% | SR leukemia 98.7% | RPMI-8226 leukemia 111% | OVCAR-8 ovarian 104% | OVCAR-5 ovarian 115% | OVCAR-4 ovarian 95.9% | SK-OV-3 ovarian 113% | IGROV1 ovarian 110% | OVCAR-3 ovarian 102% | HS 578T breast 111% | NCI/ADR-RES ovarian 99.7%

CCN(CC)C(=O)/C=C(/C)c1ccccc1
inactive: SK-MEL-2 melanoma 113% | EKVX NSCLC 107% | SN12C renal 104% | UO-31 renal 102% | TK-10 renal 107% | ACHN renal 110% | CAKI-1 renal 100% | A498 renal 86.6% | CCRF-CEM leukemia 100% | MOLT-4 leukemia 114% | SR leukemia 107% | RPMI-8226 leukemia 109% | OVCAR-8 ovarian 105% | OVCAR-5 ovarian 113% | SK-OV-3 ovarian 107% | IGROV1 ovarian 117% | OVCAR-3 ovarian 111% | HS 578T breast 101% | NCI/ADR-RES ovarian 102%

O=C(O)c1ccnc(Br)c1
inactive: SK-MEL-2 melanoma 105% | EKVX NSCLC 98.1% | SN12C renal 113% | UO-31 renal 91.4% | TK-10 renal 104% | ACHN renal 108% | CAKI-1 renal 97.8% | A498 renal 88.7% | CCRF-CEM leukemia 112% | MOLT-4 leukemia 116% | SR leukemia 109% | RPMI-8226 leukemia 115% | OVCAR-8 ovarian 103% | OVCAR-5 ovarian 107% | SK-OV-3 ovarian 101% | IGROV1 ovarian 117% | OVCAR-3 ovarian 112% | HS 578T breast 107% | NCI/ADR-RES ovarian 111%

Nc1nc(N)c2cc(S(=O)(=O)c3cccc(C(F)(F)F)c3)ccc2n1
inactive: SK-MEL-2 melanoma 89.8% | EKVX NSCLC 44% | SN12C renal 33.7% | UO-31 renal 56% | TK-10 renal 72.6% | ACHN renal 38.4% | CAKI-1 renal 65.1% | A498 renal 78.4% | CCRF-CEM leukemia 45.8% | MOLT-4 leukemia 37.3% | SR leukemia 46% | RPMI-8226 leukemia 63.1% | OVCAR-8 ovarian 40.7% | OVCAR-5 ovarian 48% | SK-OV-3 ovarian 72.8% | IGROV1 ovarian 39.5% | OVCAR-3 ovarian 79.2% | HS 578T breast 80.1% | NCI/ADR-RES ovarian 52.6%

O=S(=O)(O)C(Nc1ccccc1)c1ccccc1 (stereo not given)
inactive: SK-MEL-2 melanoma 82.2% | EKVX NSCLC 104% | SN12C renal 97.8% | UO-31 renal 92.7% | TK-10 renal 100% | ACHN renal 97.6% | CAKI-1 renal 93.8% | A498 renal 81.3% | CCRF-CEM leukemia 115% | MOLT-4 leukemia 106% | SR leukemia 98.9% | RPMI-8226 leukemia 100% | OVCAR-8 ovarian 104% | OVCAR-5 ovarian 92.4% | OVCAR-4 ovarian 102% | SK-OV-3 ovarian 97% | OVCAR-3 ovarian 107% | HS 578T breast 93.2% | NCI/ADR-RES ovarian 96.9%

CCCC(=O)Nc1ccc2c(c1)CN1C(=O)c3ccccc3C1=N2
inactive: SK-MEL-2 melanoma 100% | EKVX NSCLC 108% | SN12C renal 100% | UO-31 renal 86.1% | TK-10 renal 96.4% | ACHN renal 111% | CAKI-1 renal 97.2% | A498 renal 88.5% | CCRF-CEM leukemia 99.6% | MOLT-4 leukemia 98.4% | SR leukemia 103% | RPMI-8226 leukemia 106% | OVCAR-8 ovarian 98.2% | OVCAR-4 ovarian 107% | SK-OV-3 ovarian 110% | IGROV1 ovarian 111% | OVCAR-3 ovarian 102% | HS 578T breast 119% | NCI/ADR-RES ovarian 99.5%

CC1(C)OC(=O)C(c2ccsc2)C(=O)O1
inactive: SK-MEL-2 melanoma 112% | EKVX NSCLC 105% | SN12C renal 107% | UO-31 renal 84.4% | TK-10 renal 91.8% | ACHN renal 107% | CAKI-1 renal 100% | A498 renal 113% | CCRF-CEM leukemia 106% | MOLT-4 leukemia 105% | SR leukemia 103% | RPMI-8226 leukemia 103% | OVCAR-8 ovarian 109% | OVCAR-5 ovarian 105% | OVCAR-4 ovarian 102% | SK-OV-3 ovarian 106% | IGROV1 ovarian 103% | OVCAR-3 ovarian 106% | HS 578T breast 99% | NCI/ADR-RES ovarian 97.7%
